BaF3 tox: parental Ba/F3 viability inhibition as JAK2V617F counter-screen | CellTiter-Glo ATP luminescence | inhibition, % at 5.6 µM | actives 1.1% (n = 220,000);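 active = inhibition above a per-campaign cutoff, the mean inhibition of all tested compounds plus 3 SD, cut at about 27% in these data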;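 also: 0% = DMSO wells and 100% = JAK Inhibitor I control wells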
aSyn UTR inh: 5' untranslated region of α-synuclein, MLPCN primary screen; alpha-synuclein 5'UTR reporter, inhibitor activity; actives 0.82% (n = 300,000); AID 1813; inhibition, % (tested at 7.5 µM); in the data active = inhibition above about 60%;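 also: H4 neuroglioblastoma cells stably carrying SNCA 5'UTR luciferase fusion; 0% = DMSO wells and 100% = positive control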
APP transl inh: APP translation inhibition; AID 1285; inhibition, % at 2 µM; actives 0.82% (n = 190,000); SH-SY5Y APP 5'UTR-luciferase reporter, luminescence;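 active = inhibition above a set limit, derived from the sample mean plus 3 SD, cut at about 45% in these data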
IEC-6 cytotox: IEC-6 cytotoxicity, counter-screen for KLF5 inhibitors. luminescence viability. inhibition, % at 5 µM. actives 0.78% (n = 290,000); in the data active = inhibition above about 22%;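 also: 0% = plate median of test compound wells and 100% = cytotoxic reference compound wells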
Ba/F3 V617F tox: lowers viability of Ba/F3 cells expressing EpoR and JAK2V617F; ATP luminescence; inhibition, % at 5.6 µM; actives 1.1% (n = 220,000);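 active = inhibition above the campaign mean plus 3 SD over all tested compounds, cut at about 24% in these data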;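 also: cytokine-independent growth of Ba/F3 cells driven by EpoR plus mutant JAK2; 0% = DMSO-treated cells and 100% = JAK inhibitor I control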
KLF5 inhibitor: kruppel-like factor 5 inhibition | DLD-1 KLF5 promoter-luciferase reporter, luminescence | inhibition, % at 5 µM | actives 0.23% (n = 290,000) | AID 1700;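 active = inhibition above a per-plate limit of that plate's mean compound inhibition plus 3 SD, cut at about 60% in these data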;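 also: 0% = DMSO wells and 100% = LY294002 at 200 µM; higher means less KLF5 promoter-driven luciferase light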
* marks the source's active call; other numbers are inactive results; / = not tested or not shown. Most compounds without a hit are left out; they make up all but 2.2% or so of the library.

SMILES	BaF3 tox	aSyn UTR inh	APP transl inh	IEC-6 cytotox	Ba/F3 V617F tox	KLF5 inhibitor
CCCCCN(C(=O)CCC(=O)OCC(=O)c1ccc(C(C)CC)cc1)c1c(N)n(CCCC)c(=O)[nH]c1=O (configuration not stated)	/	26.9	/	/	/	/
O=C(Nc1ccc(F)cc1F)c1csc(-c2ccccc2)n1	3.0	-95.3	-30.0	-3.7	0.8	-8.0
Cc1ccc(C(=O)Nc2ncc([N+](=O)[O-])s2)cc1	/	68.9*	/	14.3	/	86.9*
COC(=O)Nc1ccc(S(=O)(=O)N2CCCc3ccccc32)cc1	78.6*	84.1*	89.8*	73.8*	84.8*	51.2
Cc1cc(N/N=C/c2ccc(O)cc2O)nc(-c2ccccc2O)n1	-1.5	74.6*	56.2*	0.6	5.7	35.2
Cc1sc2ncn(CC(=O)NCCCN3CC(C)CC(C)C3)c(=O)c2c1S(=O)(=O)N1CC(C)CC(C)C1 (configuration not stated)	/	12.5	/	6.8	/	-7.0
N#Cc1ccccc1COc1ccc(/C=C/C(=O)O)cc1	5.3	71.0*	59.5*	-0.3	7.5	-1.8
CN(C)c1ccc([C@@H]2[C@@H]([N+](=O)[O-])[C@H]3C=Cc4ccccc4N3[C@H]2C(=O)c2ccc(Cl)cc2)cc1	40.0*	/	-44.2	0.0	6.8	-0.8
CCN(CC)c1ccc(C2=NNC(=O)CC2C)cc1[N+](=O)[O-] (configuration not stated)	3.0	98.5*	-9.7	-1.3	6.5	-30.4
Cc1cccc(C(=O)NCC(=O)OCCOc2ccccc2Cl)c1	/	-22.9	/	/	/	/
Cc1oc2c(CN3CCOCC3)c(O)ccc2c(=O)c1-c1ccc(Cl)cc1	47.8*	0.8	/	5.2	41.0*	-50.6
Cc1cccc(C(C)C)c1NC(=O)c1c(-c2ccccc2)noc1C	/	16.7	/	2.9	/	-50.7
COc1cc(/C=C/C(=O)c2ccc([N+](=O)[O-])o2)ccc1O	/	67.1*	/	/	/	/
Clc1ccc(-c2cnc3n2CCCCC3)cc1	5.0	-8.3	-7.0	3.6	1.9	-25.1
Cc1ccc(-c2nc3ccccc3[nH]2)s1	14.0	-80.3	-114.0	5.5	10.3	-136.1
O=C(Nc1ccc(S(=O)(=O)N2CCCC2)cc1)Nc1ccc(F)cc1F	/	-3.7	/	1.7	/	-39.5
CC1CCCCC1NC(=O)COc1ccc(-n2cnnn2)cc1 (configuration not stated)	0.9	11.1	1.1	2.9	2.3	-1.1
CC(=O)N(Cc1cccnc1)Cc1cc2ccc(C)cc2[nH]c1=O	95.4*	3.8	9.7	2.4	-2.6	-13.8
CCc1ccc(/C=C/C(=O)c2cc(Br)ccc(=O)c2O)cc1	-1.9	72.1*	-5.4	1.0	-3.0	-22.9
COc1ccc(CNC[C@@H](CCCCN(C)Cc2ccc(OC)cc2)N2C[C@H](c3ccccc3)N(CCc3ccc(Cl)c(Cl)c3)C(=O)C2=O)cc1	4.8	92.2*	-0.4	0.9	1.6	-7.2
C/C(CCC(C)C)=N\NC(=O)COc1ccccc1-c1ccccc1	1.4	/	94.3*	19.5	-2.7	24.7
O=C(CN1C(=O)c2ccccc2S1(=O)=O)c1cccc(Br)c1	/	84.2*	/	-2.6	/	26.5
O=C(Nc1cccc(C(F)(F)F)c1)c1ccc2nc(-c3ccco3)c(-c3ccco3)nc2c1	49.1*	15.6	-11.6	-0.9	3.0	1.5
Cn1cnc([N+](=O)[O-])c1NC(C)(C)C	8.7	31.3	-0.9	-0.6	2.4	-33.7
Cc1ccc(S(=O)(=O)Nc2ccc(NC(=O)Nc3ccc(F)cc3F)cc2)cc1	6.6	78.5*	-19.4	0.7	0.0	-1.8
SMILES	BaF3 tox	aSyn UTR inh	APP transl inh	IEC-6 cytotox	Ba/F3 V617F tox	KLF5 inhibitor
O=C(CCCN1C(=O)C(c2ccccc2)Oc2cccnc21)Nc1cccc(F)c1 (configuration not stated)	/	20.8	/	-6.0	/	-20.1
O=C(Nc1cccc(Cl)c1Cl)C1CCN(C(=O)c2cccs2)CC1	/	-9.5	/	-1.1	/	16.6
O=C(NC(Cc1ccccc1)C(=O)O)/C(=C\c1ccccc1F)NC(=O)c1ccccc1 (configuration not stated)	2.9	9.5	16.8	-3.3	-2.2	-10.0
CCCCN1C2=NCCCN2c2cc(C)c(C)cc21	58.8*	12.2	-2.0	5.9	50.8*	-16.3
COc1ccc(/C=C/C(=O)Nc2ccc(OC)nc2)cc1	1.4	-46.0	-4.0	-6.0	1.5	-7.5
O=C(COC(=O)C1CC(=O)N(Cc2ccccc2)C1)Nc1ccc2c(c1)OCO2 (configuration not stated)	-0.6	0.9	52.6*	3.2	-3.9	-31.4
COCCn1c(C)cc(C2=NNC(=NC3CC3)SC2)c1C	4.6	112.1*	87.7*	-7.6	-1.6	79.5*
CCN(C(=O)c1cc2c(C)nc3ccccc3c2o1)c1cc(Cl)ccc1OC	-0.3	-5.6	/	1.2	-3.7	-30.1
COc1ccc(OC)c(/C=C/C(=O)N(C)CC(=O)Nc2ccc(C)cc2)c1	2.6	3.0	7.6	2.6	0.1	-17.2
Cc1ccc(C(=O)NC(=S)N2CCCC2)cc1	/	-18.7	/	5.3	/	-21.8
CCN(CC)C(=S)Nc1ccc(OC)cc1	0.9	4.3	4.3	-6.3	-3.5	2.5
CC1CCCCN1C(=O)c1ccc(CS(=O)(=O)Cc2ccccc2)cc1 (configuration not stated)	/	-6.1	/	-2.8	/	-10.8
CCN(CC)CCN(C(=O)c1ccc2c(c1)OCCO2)c1nc2cc3c(cc2s1)OCO3	/	-49.7	/	0.0	/	-29.8
CN(c1ccccc1)c1ccc(/C=C/[N+](=O)[O-])cc1	6.2	-19.3	53.7*	5.1	18.6	-10.4
C=CCn1c(O)c(N=NC(=S)Nc2ccccc2F)c2ccccc21	6.1	67.4*	18.6	7.5	4.2	-4.3
COc1ccc(/C=C2\CN(Cc3ccccc3)C/C(=C\c3ccc(OC)cc3OC)C2=O)c(OC)c1	5.1	-68.0	2.3	-1.6	-0.1	1.3
CCn1nc(C)c(CN2CCCCC2C(=O)Nc2ccc(Oc3cccnc3)cc2)c1C (configuration not stated)	/	13.0	/	-6.0	/	-22.9
C=CCc1cc(Cl)ccc1OCCOCCNCCOC	9.2	20.3	5.5	1.2	-0.8	-20.2
COc1ccc(/C=C/c2cc(-c3ccc(C)cc3)o[n+]2C)cc1	93.4*	89.2*	-1.1	2.4	101.0*	50.0
COc1ccc(S(=O)(=O)N2CCOCC2)cc1NC(=O)CCNC(=O)c1ccc(Br)cc1	/	76.6*	/	/	/	/
COc1cccc(C2CC(c3cccs3)=NN2C(=O)CSc2nc3c(cnn3-c3ccc(F)cc3)c(=O)[nH]2)c1OC (configuration not stated)	1.0	6.9	55.1*	-4.9	-3.0	-2.8
O=C(NC1CC1)c1ccc(-c2nc3ccccc3s2)s1	3.1	96.3*	-82.6	11.1	1.1	34.9
Cn1c(/C=N/Nc2nc3ccccc3[nH]2)nc2ccccc21	9.2	-188.2	-34.8	7.9	5.8	-62.1
COc1ccc(/C=C2\SC(=O)N(CCCC(=O)Nc3ccc(C(=O)O)cc3)C2=O)cc1OC	/	73.4*	/	0.6	/	-6.2
Cn1c(=O)oc2cc(S(=O)(=O)N3CCc4ccccc43)ccc21	3.0	16.0	/	1.7	2.7	20.8
COc1nc(Nc2nc3ccccc3c(=O)[nH]2)nc2ccc(C)cc12	-2.5	89.9*	/	-7.1	-1.4	-24.8
